The values that follow come from PubChem BioAssay (EPA / NIEHS).

Each structure is given as a SMILES string. “And” between values parts separate entries of the source, which are not always exact repeats. Equal entries are not always repeated. Inconclusive results are not listed. The source holds several records for some structures; these can differ, active in one and inactive in another. The source made the active and inactive calls. Rule for the calls: active = hit-call score of the fitted dose curve at least 0.9, where 1 is the maximum; inconclusive = response in the unintended direction; inactive = score below 0.9.

In the first assay the target is Cellular tumor antigen p53 (Homo sapiens) (UniProt P04637). Briefly: TOX21_p53_BLA_p2_ratio: Tox21 HCT-116 p53 Agonism Beta-lactamase Assay, Ratio, Phase 2 (AID 2283592). The procedure, abridged:
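Gain-of-signal p53 agonism was scored from the beta-lactamase FRET ratio (460/530 nm, 405 nm excitation) in HCT116 cells treated 16 h at 37C, 5% CO2, with DMSO serving as negative control and baseline.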
Turning to `CCOc1ccc(N)c([N+](=O)[O-])c1`, the outcome was inactive.
Still for that read-out and setting: as for `CCCCCCCCCCCCCCCCCC#N`, the entry is “inactive”; as for `CC(C)CCCCCOC(=O)CCS`, “inactive”; as for `C=C(C)[C@@H]1CCC2=CCC[C@@H](C)[C@]2(C)C1`, “inactive”.
The same measure, in the same setting: as for `CCCCCCOC(=O)C(C)CC` (stereo not drawn), the entry is “inactive”; as for `C=CC(C)(CCC=C(C)C)OC(=O)C(C)C` (stereo not drawn), “inactive”; as for `Cc1cc(C)c(C(=O)O)c(C)c1`, “inactive”.
As to `O=C1CC2CC1C1CCCC21` (stereo not drawn), the outcome was inactive.
Same read-out and setting: as for `CC(=O)C=CC1C(C)=CCC(C)C1(C)C` (stereo not drawn), the entry is “inactive”.
Consider `O=C1CCCCCCCCCCC(=O)OCCO1`, for which the outcome was inactive.
The same measure, in the same setting: as for `Cc1cnc(NC(=O)C2=C(O)c3ccccc3S(=O)(=O)N2C)s1`, the entry is “inactive”; as for `CC(=O)OCC(C)OC(C)=O` (stereo not drawn), “inactive”; as for `CCC(CC)C(=O)O`, “inactive”.
The same measure, in the same setting: as for `O=C(c1ccc(O)cc1)c1ccc(O)cc1O`, the entry is “inactive”; as for `CC1(C)S[C@@H]2[C@H](NC(=O)COc3ccccc3)C(=O)N2[C@H]1C(=O)O`, “inactive”; as for `C=C(C)c1cccc(C(C)(C)N=C=O)c1`, “inactive”.
For the molecule `CC(C)c1ccc(C#N)cc1`, the result was inactive.
Regarding `CCCCCCCCCCOC(C)=O`, the result was inactive.
On the same count and under the same terms, as for `C1=Cc2ccccc2C1`, the entry is “inactive”; as for `NC(=O)NNC(N)=O`, “inactive”.
Still for that read-out and setting: as for `COC(=O)c1sccc1S(N)(=O)=O`, the entry is “inactive”; as for `NNC(=O)c1cccc(C(=O)NN)c1`, “inactive”; as for `Cc1cc(C)c(C)cc1C`, “inactive”.
In the case of `O=C1CCCC(=O)O1`, the result was inactive.
Regarding `CCO[Si](CCCN=C=O)(OCC)OCC`, the result was inactive.
Same read-out and setting: as for `Cc1ccc(C(C)(C)C)cc1`, the entry is “inactive”; as for `COc1ccc([C@@H]2CC(=O)c3c(O)cc(O[C@@H]4O[C@H](CO[C@@H]5O[C@@H](C)[C@H](O)[C@@H](O)[C@H]5O)[C@@H](O)[C@H](O)[C@H]4O)cc3O2)cc1OC`, “inactive”; as for `Cc1cc(C)c(C)c(O)c1`, “inactive”.
On to `CNC(=S)NN`, for which the outcome was inactive.
Take `CCN(CC#N)c1cccc(C)c1`: the outcome was inactive.
Same read-out and setting: as for `Cc1ccccc1C`, the entry is “inactive”.
The AC50 is the concentration giving half of the maximal activity seen. `CCC(=O)Oc1ccc(/C(CC)=C(\CC)c2ccc(OC(=O)CC)cc2)cc1`: the concentration at half-maximal activity (AC50) was 6.81 µM (active).

System in the next assay: not listed separately
The assay is described as follows: TOX21_p53_BLA_p3_viability: Viability Assessment in the Tox21 HCT-116 p53 Agonism Beta-lactamase Assay, Phase 3 (AID 2283593).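 Note: cells exposed to compound for 16 h before reading.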 The procedure, abridged: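 HCT-116 cells (4000/well) rested 5 h at 37C, then got DMSO compounds by pin tool (217-fold dilution) for 16 h at 37C, 5% CO2. After the bla read, CellTiter-Glo was added and luminescence read at 30 min, room temperature.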
As for `CCOc1ccc(N)c([N+](=O)[O-])c1`, the call was inactive.
The same measure, in the same setting: as for `C=C(C)[C@@H]1CCC2=CCC[C@@H](C)[C@]2(C)C1`, the entry is “inactive”; as for `OCCNCc1ccccc1`, “inactive”.
As to `CC(=O)C=CC1C(C)=CCC(C)C1(C)C` (stereo not drawn), the molecule was classed as inactive.
Still for that read-out and setting: as for `O=C(Nc1ccccc1SSc1ccccc1NC(=O)c1ccccc1)c1ccccc1`, the entry is “inactive”; as for `CCC(CC)C(=O)O`, “inactive”.
The same measure, in the same setting: as for `C=C(C)c1cccc(C(C)(C)N=C=O)c1`, the entry is “inactive”; as for `CC(C)c1ccc(C#N)cc1`, “inactive”.
The same measure, in the same setting: as for `C1=Cc2ccccc2C1`, the entry is “inactive”.
Take `CC(=O)OCCC1CCCCC1`: the molecule was classed as inactive.
Still for that read-out and setting: as for `OC1OCCOC1O` (stereo not drawn), the entry is “inactive”; as for `Cc1cc(C)c(C)c(O)c1`, “inactive”; as for `Cc1ccccc1C`, “inactive”.

The next assay concerns the target Cellular tumor antigen p53 (Homo sapiens) (UniProt P04637). The assay is described as follows: TOX21_p53_BLA_p3_ratio: Tox21 HCT-116 p53 Agonism Beta-lactamase Assay, Ratio, Phase 3 (AID 2283596). The procedure, abridged: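 HCT116 p53-bla cells (4000/well) given compound in DMSO (217-fold dilution) after 5 h, incubated 16 h at 37C. CCF4-AM substrate 2 h at room temperature; 460/530 nm emission ratio, gain fitted against DMSO.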
With `CCCCCCCCCCCCCCCCCC#N`, the outcome was inactive.
As to `CC(C)CCCCCOC(=O)CCS`, the outcome was inactive.
For the molecule `Cc1cc(C)c(C(=O)O)c(C)c1`, the result was inactive.
Regarding `OCCNCc1ccccc1`, the result was inactive.
For `O=C1CCCCCCCCCCC(=O)OCCO1`, the outcome was inactive.
On the same count and under the same terms, as for `Cc1cnc(NC(=O)C2=C(O)c3ccccc3S(=O)(=O)N2C)s1`, the entry is “inactive”.
In the case of `O=C(Nc1ccccc1SSc1ccccc1NC(=O)c1ccccc1)c1ccccc1`, the concentration at half-maximal activity (AC50) is 72.5 µM (active) and the outcome was inactive.
Take `CC(=O)OCC(C)OC(C)=O` (stereo not drawn): the outcome was inactive.
For `O=C(c1ccc(O)cc1)c1ccc(O)cc1O`, the AC50 is 68.5 µM (active) and the outcome was inactive.
Take `CC1(C)S[C@@H]2[C@H](NC(=O)COc3ccccc3)C(=O)N2[C@H]1C(=O)O`: the result was inactive.
Regarding `CCCCCCCCCCOC(C)=O`, the result was inactive.
The same measure, in the same setting: as for `CC(=O)OCCC1CCCCC1`, the entry is “inactive”; as for `NC(=O)NNC(N)=O`, “inactive”.
On the same count and under the same terms, as for `NNC(=O)c1cccc(C(=O)NN)c1`, the entry is “inactive”.
Still for that read-out and setting: as for `Cc1cc(C)c(C)cc1C`, the entry is “inactive”.
Take `OC1OCCOC1O` (stereo not drawn): the outcome was inactive.
The same measure, in the same setting: as for `CCO[Si](CCCN=C=O)(OCC)OCC`, the entry is “inactive”.
As for `Cc1ccc(C(C)(C)C)cc1`, the outcome was inactive.
The same measure, in the same setting: as for `COc1ccc([C@@H]2CC(=O)c3c(O)cc(O[C@@H]4O[C@H](CO[C@@H]5O[C@@H](C)[C@H](O)[C@@H](O)[C@H]5O)[C@@H](O)[C@H](O)[C@H]4O)cc3O2)cc1OC`, the entry is “inactive”; as for `CNC(=S)NN`, “inactive”.
With `CCC(=O)Oc1ccc(/C(CC)=C(\CC)c2ccc(OC(=O)CC)cc2)cc1`, the AC50 is 16.4 µM (active).

System in the next assay: not listed separately
Briefly: TOX21_p53_BLA_p4_viability: Viability Assessment in the Tox21 HCT-116 p53 Agonism Beta-lactamase Assay, Phase 4 (AID 2283597).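 Note: hits lower the luminescence signal meaning cytotoxicity.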 In outline: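 Following a 16 h exposure at 37C, the treated HCT116 wells were first read for the FRET ratio. They were then lysed with CellTiter-Glo, and ATP luminescence was recorded after 30 min at room temperature.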
Regarding `C=C(C)[C@@H]1CCC2=CCC[C@@H](C)[C@]2(C)C1`, the molecule was classed as inactive.
For the molecule `CCCCCCOC(=O)C(C)CC` (stereo not drawn), the call was inactive.
On the same count and under the same terms, as for `OCCNCc1ccccc1`, the entry is “inactive”; as for `O=C1CC2CC1C1CCCC21` (stereo not drawn), “inactive”.
As for `CC1(C)S[C@@H]2[C@H](NC(=O)COc3ccccc3)C(=O)N2[C@H]1C(=O)O`, the call was inactive.
For `C1=Cc2ccccc2C1`, the molecule was called inactive.
As for `CC(=O)OCCC1CCCCC1`, the outcome was inactive.
Turning to `COC(=O)c1sccc1S(N)(=O)=O`, the outcome was inactive.
`NNC(=O)c1cccc(C(=O)NN)c1`: the outcome was inactive.
`OC1OCCOC1O` (stereo not drawn): the outcome was inactive.
Same read-out and setting: as for `O=C1CCCC(=O)O1`, the entry is “inactive”.

For a further assay, the target named is Cellular tumor antigen p53 (Homo sapiens) (UniProt P04637). The assay is described as follows: TOX21_p53_BLA_p5_ratio: Tox21 HCT-116 p53 Agonism Beta-lactamase Assay, Ratio, Phase 5 (AID 2283599). The procedure, abridged: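 HCT-116 cells carrying a p53-inducible beta-lactamase reporter were seeded at 4000 cells/well and dosed after 5 h with compound in DMSO (217-fold dilution). After 16 h at 37C, CCF4-AM substrate was added for 2 h, and the 460/530 nm emission ratio was scored as gain-of-signal versus DMSO.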
Chain of Cellular tumor antigen p53 (Homo sapiens) (P04637 whole entry, looked up): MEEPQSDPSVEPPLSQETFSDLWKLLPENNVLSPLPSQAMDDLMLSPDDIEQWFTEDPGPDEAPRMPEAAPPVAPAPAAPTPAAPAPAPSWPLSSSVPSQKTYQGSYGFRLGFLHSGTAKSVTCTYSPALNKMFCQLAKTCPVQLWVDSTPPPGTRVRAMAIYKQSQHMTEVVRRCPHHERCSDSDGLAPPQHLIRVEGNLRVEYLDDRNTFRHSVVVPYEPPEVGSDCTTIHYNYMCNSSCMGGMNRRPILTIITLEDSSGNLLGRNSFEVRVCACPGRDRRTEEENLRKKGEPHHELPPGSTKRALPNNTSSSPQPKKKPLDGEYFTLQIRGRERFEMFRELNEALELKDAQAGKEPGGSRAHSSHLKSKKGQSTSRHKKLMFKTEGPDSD
On to `CCOc1ccc(N)c([N+](=O)[O-])c1`, for which the outcome was inactive.
As for `CCCCCCCCCCCCCCCCCC#N`, the outcome was inactive.
With `CC(C)CCCCCOC(=O)CCS`, the outcome was inactive.
Turning to `C=C(C)[C@@H]1CCC2=CCC[C@@H](C)[C@]2(C)C1`, the outcome was inactive.
For the molecule `C=CC(C)(CCC=C(C)C)OC(=O)C(C)C` (stereo not drawn), the result was inactive.
On to `Cc1cc(C)c(C(=O)O)c(C)c1`, for which the outcome was inactive.
Same read-out and setting: as for `OCCNCc1ccccc1`, the entry is “inactive”; as for `O=C1CC2CC1C1CCCC21` (stereo not drawn), “inactive”; as for `CC(=O)C=CC1C(C)=CCC(C)C1(C)C` (stereo not drawn), “inactive”.
Same read-out and setting: as for `O=C1CCCCCCCCCCC(=O)OCCO1`, the entry is “inactive”; as for `Cc1cnc(NC(=O)C2=C(O)c3ccccc3S(=O)(=O)N2C)s1`, “inactive”.
Consider `O=C(Nc1ccccc1SSc1ccccc1NC(=O)c1ccccc1)c1ccccc1`, for which the half-maximal activity concentration (AC50) was 60 µM (active) and 53.4 µM (active).
Consider `CC(=O)OCC(C)OC(C)=O` (stereo not drawn), for which the outcome was inactive.
`O=C(c1ccc(O)cc1)c1ccc(O)cc1O`: the AC50 is 86.2 µM (active) and the outcome was inactive.
On to `CC1(C)S[C@@H]2[C@H](NC(=O)COc3ccccc3)C(=O)N2[C@H]1C(=O)O`, for which the outcome was inactive.
With `C=C(C)c1cccc(C(C)(C)N=C=O)c1`, the result was inactive.
For the molecule `NC(=O)NNC(N)=O`, the result was inactive.
Same read-out and setting: as for `COC(=O)c1sccc1S(N)(=O)=O`, the entry is “inactive”; as for `NNC(=O)c1cccc(C(=O)NN)c1`, “inactive”.
On the same count and under the same terms, as for `Cc1cc(C)c(C)cc1C`, the entry is “inactive”; as for `OC1OCCOC1O` (stereo not drawn), “inactive”; as for `O=C1CCCC(=O)O1`, “inactive”.
Same read-out and setting: as for `Cc1ccc(C(C)(C)C)cc1`, the entry is “inactive”; as for `COc1ccc([C@@H]2CC(=O)c3c(O)cc(O[C@@H]4O[C@H](CO[C@@H]5O[C@@H](C)[C@H](O)[C@@H](O)[C@H]5O)[C@@H](O)[C@H](O)[C@H]4O)cc3O2)cc1OC`, “inactive”.
Consider `Cc1cc(C)c(C)c(O)c1`, for which the outcome was inactive.
On the same count and under the same terms, as for `CCN(CC#N)c1cccc(C)c1`, the entry is “inactive”; as for `Cc1ccccc1C`, “inactive”.
Regarding `CCC(=O)Oc1ccc(/C(CC)=C(\CC)c2ccc(OC(=O)CC)cc2)cc1`, the AC50 is 5.08 µM (active).
